PubChem BioAssay (NCATS)
Records with an inconclusive call do not appear. Values without a mark were called inactive. Activity calls are given as the source filed them. Calls come from the whole dose curve; as a rule, active = well fitted inhibition curve with a large enough effect; inconclusive = small, poorly fitted or top-dose-only effect; inactive = flat fitted curve, though single readings scatter.

These compounds were tested on HEK293 (assay: Cytotoxic Profiling of Annotated Libraries Using Quantitative High-Throughput Screening (AID 1296008; note: nearly all actives have a fitted effect of over 60% in size)). Conditions: Five cell lines viability, CellTiter-Glo ATP luminescence, 48-72 h; max response: active compounds read low.
In short: (§1)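 Cytotoxicity was measured as CellTiter-Glo ATP luminescence, read after 10 min at room temperature. Compound treatment of the cells lasted 48 or 72 hr at 37 degrees Celsius in a qHTS format.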
% is set by controls: 0 for no effect and ±100 for the full control effect; potency is the fitted concentration of half-maximal effect.

| SMILES | Potency |
| --- | --- |
| CN1C(=O)c2sccc2N(C)c2nc(Nc3ccc(S(N)(=O)=O)cc3)ncc21 | 11.7 µM (active) |
| CC(C)NCCCn1c(Sc2cc3c(cc2I)OCO3)nc2c(N)ncnc21 | 0.184 µM (active) |
| O=C(Nc1ccc(Cl)cc1)C1CCCN(C(=O)c2cccc(-c3ccco3)c2)C1 (centres undefined) | 18.4 µM (active) |
| COc1c(C)cnc(Cn2cc(C#CCC(C)(C)O)c3c(Cl)nc(N)nc32)c1C | 0.0517 µM (active) |
| Cc1cc(-c2nc(-c3ccc(OC(F)(F)F)cc3)no2)nn1Cc1ccnc(N2CCN(C3CC3)CC2)c1 | 0.0065 µM (active) |
| CCOC(=O)[C@@]1(CCCCCCOc2ccc(Cl)cc2)CO1 | 8.31 µM (active) |
| COC(C)(C)CCn1nc(Nc2c(C)cccc2C)c2cnc(Nc3ccc(OCCN4CCCC4)c(F)c3)nc21 | 7.31 µM (active) |
| CCOC(=O)c1cnc2ccc(-c3cncc(NS(=O)(=O)c4ccccc4)c3)cn12 | 1.03 µM (active) |
| CN1CCC(NC(=O)c2cc(-c3c(O)cc(O)cc3Oc3ccc([N+](=O)[O-])cc3)on2)CC1 | 0.206 µM (active) |
| O=C1C(Cc2ccc(O)cc2)N2C(=O)CCN(C(=O)NCc3ccccc3)C2CN1Cc1cccc2ccccc12 (centres undefined) | 4.11 µM (active) |
| COc1cc(N2CCC(N3CCN(C)CC3)CC2)ccc1Nc1ncc(Cl)c(Nc2ccccc2P(C)(C)=O)n1 | 5.8 µM (active) |

What follows are compounds tested on HaCat in the same assay as above. Conditions: Five cell lines viability, CellTiter-Glo ATP luminescence, 48-72 h; max response: active compounds read low.
In short: as §1

| SMILES | max response | Potency |
| --- | --- | --- |
| COc1ccc(-c2cc3onc(-c4ccncc4)c3c(=O)n2C)cc1 | -2.33% | – |
| COC1CC/C=C(\C)C(=O)Nc2cc(O)cc(c2)CC(C)CC(OC)C(O)C(C)/C=C(\C)C1OC(N)=O (centres undefined) | – | 7.09 µM (active) |
| C=C[C@@]12COC(=O)C(=C)[C@@H]1[C@@H](O)[C@H](C(=C)C(=O)OC)[C@@H](O)C2 | -29% | – |
| COC(=O)C1=CO[C@@H](O[C@@H]2O[C@H](CO)[C@@H](O)[C@H](O)[C@H]2O)[C@H]2[C@@H]1C=C[C@]21C=C([C@H](C)OC(=O)/C=C/c2ccc(O)cc2)C(=O)O1 | – | 3.85 µM (active) |
| COc1cc(N2CCC(N)CC2)ccc1Nc1ncc(Cl)c(-c2c[nH]c3ccccc23)n1 | – | 5.17 µM (active) |
| C=C(C)Cn1c(SCC(=O)c2cccs2)nc2sc3c(c2c1=O)CCCC3 | 2.85% | – |
| CCc1c[nH]c2ncnc(N3CC[C@](N)(CNC(=O)c4ccc(F)cc4F)C3)c12 | -5.86% | – |
| CC[C@@H](C)Nc1cc(C(=O)NC2CC3CCC(C2)N3c2ccc(C(=O)C3CC3)cn2)c(C)cc1C(N)=O (some centres undefined) | – | 0.184 µM (active) |
| Cc1nc(-c2cn3c(n2)-c2ccc(-c4cnn(C(C)(C)C(N)=O)c4)cc2OCC3)n(C(C)C)n1 | – | 2.91 µM (active) |
| Cc1csc2c(N[C@@H](C)CN3CCN(S(=O)(=O)c4ccc(Cl)c(Cl)c4)CC3)ncnc12 | – | 2.91 µM (active) |
| N#Cc1ccc(Nc2nc(-c3ccc(O)cc3O)cs2)cc1C(F)(F)F | – | 7.31 µM (active) |
| CC(C)c1ccccc1OC(=O)NCCc1ccc2ccccc2c1 | 3.54% | – |
| O=C(Cc1cccc(OC(F)(F)F)c1)Nc1ccc(CCCCc2nnc(NC(=O)Cc3ccccn3)s2)nn1 | – | 23.4 µM (active) |
| COC1=CC(=O)C[C@@H](C)[C@@]12Oc1c(Cl)c(OC)cc(OC)c1C2=O | -90.1% | – |
| Cc1ccc(C(=O)Nc2ccc(CN3CCN(C)CC3)c(C(F)(F)F)c2)cc1C#Cc1cnc2[nH]ncc2c1 | – | 1.64 µM (active) |
| CCc1cc(C(N)=O)ccc1-n1nc(C(C)C)c2c(-n3cnc(-c4cnn(C)c4)c3)ccnc21 | -102% | – |
| COc1cc2nc(C3CC3)nc(N3CCN(c4ccccc4OC)CC3)c2cc1OC | -4.62% | – |
| CC[C@@H](C)Nc1cc(C(=O)NC2CC3CC[C@@H](C2)N3c2ccc(C(=O)C3CC3)cn2)c(C)cc1C(N)=O (some centres undefined) | – | 0.092 µM (active) |
| Nc1nc(O)c(C2=C3C(=Nc4ccccc43)C(=O)NCC2)[nH]1 | -1.91% | – |
| COc1ccc(C[C@H]2COC(=O)[C@@H]2Cc2ccc(O[C@@H]3O[C@H](CO)[C@@H](O)[C@H](O)[C@H]3O)c(OC)c2)cc1OC | -11.8% | – |
| COc1cc(O)c2c(c1)C1OC1C[C@H](O)[C@H](O)C(=O)/C=C\C[C@H](C)OC2=O (some centres undefined) | – | 8.2 µM (active) |
| CC(/C=C/C(=O)NO)=C\[C@@H](C)C(=O)c1ccc(N(C)C)cc1 | – | 0.92 µM (active) |
| C/C1=C/CCC2=CC(OC2=O)C(C)(C)/C=C/C1=O (centres undefined) | – | 2.59 µM (active) |
